Test results from PubChem BioAssay.
Calls of active or inactive are those of the source.

Legend:
[1] = system: Plasmodium falciparum Sir2 (PF13_0152, Sir2A); assay: Plasmodium falciparum Sir2A binding compounds – biochemical, small-molecule microarray, 635 nm fluorescence, primary screen (AID 1098); conditions: fluorescence 635 nm, higher = more signal;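 also: score merges spot fluorescence intensity with its signal-to-noise ratio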
[2] = probe aDKK1 binding to arrayed compounds – biochemical, biotinylated probe, 635/667 nm fluorescence, primary screen (AID 1099); conditions: small-molecule microarray, higher = more signal;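 also: score merges 667nm spot fluorescence with signal to noise across triplicate slides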
[3] = probe aCHRDL2 binding to arrayed compounds – biochemical, biotinylated probe, 635/667 nm fluorescence, primary screen (AID 1100); conditions: small-molecule microarray, higher = more signal
[4] = change in splice reporter luminescence, either direction, cell-based, HEK293, spliceosome inhibition project, primary screen (AID 1101); conditions: HEK293 splicing luciferase reporter, 24 h, higher = more signal, called active from +8 up or from −8 down;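 also: HEK293 cells carrying a splicing-competent luciferase reporter gene; test concentration not given here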
[5] = target: Fibroblast growth factor 10 (Homo sapiens) (UniProt O15520); assay: compounds binding fibroblast growth factor 10 – biochemical, small-molecule microarray, 635 nm fluorescence, primary screen (AID 1102); conditions: FGF10 binding, fluorescence 635 nm, higher = more signal
[6] = system: glycogen synthase kinase-3 (GSK3A per assay name; protocol says GSK3B); assay: compounds binding glycogen synthase kinase-3 – biochemical, small-molecule microarray, 635 nm fluorescence, GSK3A, primary screen (AID 1103); conditions: fluorescence 635 nm, higher = more signal; also: the record names both GSK3A and GSK3B
[7] = target: Epidermal growth factor receptor (Homo sapiens) (UniProt P00533); assay: compounds binding epidermal growth factor receptor – biochemical, small-molecule microarray, 635 nm fluorescence, primary screen (AID 1104); conditions: EGFR binding, higher = more signal;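 also: score merges 667 nm emission intensity with spot signal to noise over triplicate slides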
[8] = target: Follistatin-related protein 3 (Homo sapiens) (UniProt O95633); assay: compounds binding follistatin-related protein 3 – biochemical, small-molecule microarray, 635 nm fluorescence, primary screen (AID 1105); conditions: FSTL3 binding, higher = more signal;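 also: score merges emission near 667 nm and signal to noise per printed spot across three slides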
[9] = target: Dickkopf-related protein 1 (Homo sapiens) (UniProt O94907); assay: small molecules binding DKK1 protein – biochemical, small-molecule microarray, 635 nm fluorescence scan, primary screen (AID 1106); conditions: higher = more signal;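 also: score merges emission near 667 nm with signal to noise over three replicate slides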
[10] = system: Inhibin beta A chain (activin A); assay: small molecules binding activin A – biochemical, small-molecule microarray, 635 nm fluorescence scan, primary screen (AID 1107); conditions: INHBA, higher = more signal;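 also: mouse activin A protein probed at 4.33 µg/mL on printed slides; score merges bound-protein fluorescence near 667 nm with spot signal-to-noise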
[11] = system: Human papillomavirus type 1a protein E7 (residues 44-93); assay: small molecules binding HPV E7 44-93 – biochemical, small-molecule microarray, residues 44-93, 635 nm fluorescence, primary screen (AID 1108); conditions: fluorescence 635 nm, higher = more signal;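 also: E7 fragment applied at 1 µg/mL in TBST for 1 h at 4 C; score combines spot fluorescence with its signal to noise ratio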
[12] = hepatitis C replication reporter changes, two-sided – Huh7 cells, luciferase reporter, HCV replication inhibitor project, primary screen (AID 1109); conditions: Huh7 HCV replicon luciferase reporter, 48 h; higher = more signal;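 also: huh7 hepatoma cells harbouring a luciferase neomycin HCV replicon reporter; luciferase luminescence as measure of HCV replicon replication; test concentration not given here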
[13] = target: Left-right determination factor 2 (Homo sapiens) (UniProt O00292); assay: small molecules binding LEFTY2 protein – biochemical, small-molecule microarray, 635 nm fluorescence scan, primary screen (AID 1110); conditions: higher = more signal
[14] = target: Calmodulin-1 (Homo sapiens) (UniProt P0DP23); assay: small molecules binding calmodulin-1 with EGTA – biochemical, small-molecule microarray, Cy5-labelled CALM1, profiling panel (AID 1111); conditions: Cy5-CALM1 binding fluorescence, higher = more signal;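 also: labelled calmodulin applied in Tris saline Tween buffer holding calcium plus EGTA and DTT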
[15] = target: Calmodulin-1 (Homo sapiens) (UniProt P0DP23); assay: small molecules binding Ca-loaded calmodulin-1 – biochemical, small-molecule microarray, Cy5-labelled CALM1, plus calcium, artefact control for SMM control-protein annotation, profiling panel (AID 1112); conditions: Cy5-CALM1 binding fluorescence, higher = more signal;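 also: score merges spot fluorescence with signal to noise from triplicate slides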
[16] = probe aWnt5a binding to arrayed compounds – biochemical, biotinylated probe, 635/667 nm fluorescence, primary screen (AID 1113); conditions: small-molecule microarray, higher = more signal;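 also: score merges 667 nm fluorescence intensity with signal-to-noise per printed feature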
[17] = probe aShh binding to arrayed compounds – biochemical, biotinylated probe, 635/667 nm fluorescence, primary screen (AID 1114); conditions: small-molecule microarray, higher = more signal;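 also: probe is biotin-labelled aShh protein from a stem cell growth factor screen; measures binding of labelled protein to compounds printed on the slide; score merges feature fluorescence at 667 nm with signal-to-noise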
[18] = probe aNog binding to arrayed compounds – biochemical, biotinylated probe, 635/667 nm fluorescence, primary screen (AID 1115); conditions: small-molecule microarray, higher = more signal;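 also: probe is biotinylated aNog protein used at 0.15 µg/mL for 1 h at 4 C; z-score combines 667 nm fluorescence of each spot with its signal to noise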
[19] = target: Torsin-1A-interacting protein 1 (Homo sapiens) (UniProt Q5JTV8); assay: compound microarray binding of lysate hLAP1 – cell lysate, small-molecule microarray, COS7 lysate, 635/667 nm fluorescence, primary screen (AID 1116); conditions: 635 nm fluorescence, higher = more signal
[20] = target: Alpha-bungarotoxin (Bungarus multicinctus) (UniProt P60615); assay: compounds binding labelled alpha-BTX control protein – biochemical, small-molecule microarray, Alexa647 label, 635/667 nm fluorescence, artefact control for SMM control protein annotation, profiling panel (AID 1117); conditions: alpha-BTX-A647 binding fluorescence, higher = more signal
Alpha-bungarotoxin (Bungarus multicinctus), sequence (P60615 whole entry, looked up): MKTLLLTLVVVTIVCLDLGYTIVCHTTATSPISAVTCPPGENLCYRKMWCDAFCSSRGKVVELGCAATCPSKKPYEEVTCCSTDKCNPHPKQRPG

Epidermal growth factor receptor (Homo sapiens), sequence (P00533 whole entry, looked up): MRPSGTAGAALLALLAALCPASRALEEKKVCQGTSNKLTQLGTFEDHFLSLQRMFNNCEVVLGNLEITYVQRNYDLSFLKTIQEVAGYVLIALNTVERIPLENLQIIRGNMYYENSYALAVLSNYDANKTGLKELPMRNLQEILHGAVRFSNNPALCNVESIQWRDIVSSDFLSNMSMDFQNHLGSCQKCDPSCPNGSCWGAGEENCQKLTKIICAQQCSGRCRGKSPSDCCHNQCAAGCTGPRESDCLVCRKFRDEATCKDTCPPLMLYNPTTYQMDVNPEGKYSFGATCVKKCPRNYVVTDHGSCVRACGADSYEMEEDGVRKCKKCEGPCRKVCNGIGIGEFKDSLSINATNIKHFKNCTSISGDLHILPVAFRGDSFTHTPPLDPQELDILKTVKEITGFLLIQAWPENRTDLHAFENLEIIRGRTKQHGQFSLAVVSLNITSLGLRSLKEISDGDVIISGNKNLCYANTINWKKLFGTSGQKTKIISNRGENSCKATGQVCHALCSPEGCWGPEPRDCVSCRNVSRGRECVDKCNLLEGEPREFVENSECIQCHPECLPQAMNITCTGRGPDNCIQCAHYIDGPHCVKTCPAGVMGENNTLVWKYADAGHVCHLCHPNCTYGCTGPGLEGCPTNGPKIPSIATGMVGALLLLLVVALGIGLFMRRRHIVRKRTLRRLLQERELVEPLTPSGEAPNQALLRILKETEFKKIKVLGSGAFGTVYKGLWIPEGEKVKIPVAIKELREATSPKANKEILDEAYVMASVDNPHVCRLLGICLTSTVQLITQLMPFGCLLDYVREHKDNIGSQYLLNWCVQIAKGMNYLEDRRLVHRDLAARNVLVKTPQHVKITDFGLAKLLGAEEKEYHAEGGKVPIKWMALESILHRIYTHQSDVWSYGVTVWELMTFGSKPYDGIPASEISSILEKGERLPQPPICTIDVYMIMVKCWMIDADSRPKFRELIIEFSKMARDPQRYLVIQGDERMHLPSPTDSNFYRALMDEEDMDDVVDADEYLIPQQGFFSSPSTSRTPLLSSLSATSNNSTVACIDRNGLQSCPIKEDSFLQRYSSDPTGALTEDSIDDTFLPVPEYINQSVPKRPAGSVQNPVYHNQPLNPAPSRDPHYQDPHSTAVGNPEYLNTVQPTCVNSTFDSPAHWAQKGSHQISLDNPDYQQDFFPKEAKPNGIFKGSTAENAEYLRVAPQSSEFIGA
Left-right determination factor 2 (Homo sapiens), sequence (O00292 whole entry, looked up): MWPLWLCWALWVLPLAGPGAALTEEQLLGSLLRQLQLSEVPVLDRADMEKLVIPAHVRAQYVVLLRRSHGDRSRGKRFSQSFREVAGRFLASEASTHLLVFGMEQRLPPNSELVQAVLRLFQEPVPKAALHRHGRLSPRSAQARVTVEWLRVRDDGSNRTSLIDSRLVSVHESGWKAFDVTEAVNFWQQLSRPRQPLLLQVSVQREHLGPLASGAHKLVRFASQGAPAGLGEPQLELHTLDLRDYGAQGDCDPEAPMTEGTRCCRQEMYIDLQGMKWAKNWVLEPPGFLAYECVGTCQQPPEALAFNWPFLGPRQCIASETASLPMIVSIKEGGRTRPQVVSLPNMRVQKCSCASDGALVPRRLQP
Dickkopf-related protein 1 (Homo sapiens), sequence (O94907 whole entry, looked up): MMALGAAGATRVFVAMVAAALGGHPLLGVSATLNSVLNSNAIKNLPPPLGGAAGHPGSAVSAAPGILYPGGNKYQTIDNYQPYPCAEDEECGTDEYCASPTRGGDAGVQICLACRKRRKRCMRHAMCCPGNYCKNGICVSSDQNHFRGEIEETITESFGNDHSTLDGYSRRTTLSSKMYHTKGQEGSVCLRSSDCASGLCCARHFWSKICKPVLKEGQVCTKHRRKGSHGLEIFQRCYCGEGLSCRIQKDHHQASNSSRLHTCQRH
Follistatin-related protein 3 (Homo sapiens), sequence (O95633 whole entry, looked up): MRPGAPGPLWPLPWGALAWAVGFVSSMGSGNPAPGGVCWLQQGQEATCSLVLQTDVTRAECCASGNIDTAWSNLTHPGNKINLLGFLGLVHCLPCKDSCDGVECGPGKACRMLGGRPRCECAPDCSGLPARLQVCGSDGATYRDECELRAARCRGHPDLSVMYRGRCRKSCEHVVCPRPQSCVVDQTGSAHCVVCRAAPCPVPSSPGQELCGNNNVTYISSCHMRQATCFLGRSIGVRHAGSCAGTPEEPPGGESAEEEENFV
Fibroblast growth factor 10 (Homo sapiens), sequence (O15520 whole entry, looked up): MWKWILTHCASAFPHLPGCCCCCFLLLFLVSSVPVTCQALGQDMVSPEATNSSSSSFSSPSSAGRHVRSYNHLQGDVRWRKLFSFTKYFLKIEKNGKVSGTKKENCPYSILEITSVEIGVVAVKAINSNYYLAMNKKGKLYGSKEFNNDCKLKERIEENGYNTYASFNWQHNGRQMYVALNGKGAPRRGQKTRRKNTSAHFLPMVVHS
Torsin-1A-interacting protein 1 (Homo sapiens), sequence (Q5JTV8 whole entry, looked up): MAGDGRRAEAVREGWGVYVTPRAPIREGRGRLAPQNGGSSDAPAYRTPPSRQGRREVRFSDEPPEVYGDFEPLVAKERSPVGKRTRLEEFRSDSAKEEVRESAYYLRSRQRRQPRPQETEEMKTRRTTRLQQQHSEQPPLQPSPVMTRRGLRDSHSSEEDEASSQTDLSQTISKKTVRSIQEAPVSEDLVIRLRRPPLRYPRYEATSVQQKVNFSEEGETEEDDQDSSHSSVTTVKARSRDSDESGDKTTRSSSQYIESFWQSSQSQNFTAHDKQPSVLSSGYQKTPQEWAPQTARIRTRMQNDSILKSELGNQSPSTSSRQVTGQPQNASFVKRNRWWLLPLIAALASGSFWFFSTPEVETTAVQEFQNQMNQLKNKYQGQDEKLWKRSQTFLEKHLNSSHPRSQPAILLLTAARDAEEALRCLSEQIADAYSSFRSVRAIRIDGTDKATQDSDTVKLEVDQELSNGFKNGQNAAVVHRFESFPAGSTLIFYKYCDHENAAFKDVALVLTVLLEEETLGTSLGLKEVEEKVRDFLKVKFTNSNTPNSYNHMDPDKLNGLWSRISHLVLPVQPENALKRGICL

SMILES | composite z-score [1] | composite z-score [2] | composite z-score [3] | z-score [4] | composite z-score [5] | composite z-score [6] | composite z-score [7] | composite z-score [8] | composite z-score [9] | composite z-score [10] | composite z-score [11] | z-score [12] | composite z-score [13] | composite z-score [14] | composite z-score [15] | composite z-score [16] | composite z-score [17] | composite z-score [18] | composite z-score [19] | composite z-score [20]
C=CCC(OC(C)=O)[C@@H]1[C@@H](N(Cc2cc3ccccc3o2)C(=O)c2ccc(-c3ccccc3)cc2)c2cc(OCCCO)ccc2N1C(=O)c1ccc(-c2ccccc2)cc1 (stereo not given in full) | -0.149 | 0.232 | 0.641 | -1.04 (inactive) | 0.0657 | -0.402 | -0.154 | 0.0956 | -0.0818 | 1.27 | -0.292 | -0.366 | 0.0559 | 0.0671 | 1.29 | 0.0628 | -0.282 | 0.502 | 0.2 | 0.484
C=CCN1C(=O)[C@@]2(O[C@@H](CCO)[C@H]([Si](C)(C)c3ccc(OC)cc3)[C@H]2C)c2cc(N3C(=O)c4cccc5cccc3c45)ccc21 | 1 | -0.0284 | 0.392 | -3.45 (inactive) | 0.102 | 0.307 | -0.232 | -0.189 | -0.4 | 0.18 | 0.515 | -5.15 | -0.144 | 0.965 | 0.734 | -0.176 | 0.123 | 0.272 | 0.201 | 1.21
CO[C@H]1O[C@H](CO)[C@@H](OC(=O)Nc2ccccc2)[C@H](OC(=O)Nc2ccccc2-c2ccccc2)[C@H]1OC(=O)Nc1ccccc1-c1ccccc1 | 1.79 | 0.834 | 0.91 | -2.83 (inactive) | 0.626 | 1.31 | -0.165 | 0.824 | 0.482 | 0.0315 | 1.36 | -3.9 | 0.152 | 2.18 | 0.438 | -0.0735 | 0.366 | 0.767 | 2.08 | 2.54
CO[C@H]1O[C@H](CO)[C@@H](OC(=O)Nc2ccccc2)[C@H](OC(=O)Nc2ccccc2-c2ccccc2)[C@@H]1OC(=O)Nc1ccccc1-c1ccccc1 | 1.36 | 0.318 | 0.464 | -1.05 (inactive) | 1.19 | 1.32 | 0.561 | 1.16 | 0.621 | 0.522 | 0.781 | -3.09 | 0.986 | 1.95 | 0.357 | 0.131 | 1.85 | 1.59 | 1.1 | 2.77
C[C@@H](OCc1ccccc1)C1NC(=O)[C@@]23C(=O)N[C@@H](Cc4ccccc4)C2[C@H](C)[C@@]2(C)O[C@H]2C3/C=C/C/C=C\CNC(=O)[C@@H]2CCCN2C1=O (stereo not given in full) | -0.381 | -0.308 | -0.39 | 0.253 (inactive) | 0.097 | -0.616 | -0.324 | 0.819 | 0.34 | 1.75 | -2.3 | -1.06 | -0.0437 | -1.46 | -1.23 | -0.197 | -0.138 | -0.247 | -0.417 | -0.236
CC(C)C[C@@H]1NC(=O)[C@H]2C[C@@H](C(=O)NCCCC[N+](C)(C)C)[C@@H](c3cccc(OCCO)c3)N2C1=O | 0.812 | 0.0877 | -0.409 | -1.02 (inactive) | 0.756 | -0.285 | 0.0727 | 0.965 | 1.23 | -0.125 | -1.55 | -1.48 | 0.673 | -0.144 | 0.75 | -0.148 | -0.0722 | 0.327 | 1.19 | -0.491
COc1ccc([Si](C)(C)[C@@H]2[C@@H](CCn3cc([C@H](O)c4ccccc4)nn3)O[C@]3(C(=O)N(C)c4c(Br)cc(C)cc43)[C@H]2C)cc1 | -0.384 | 0.041 | 0.703 | -3.07 (inactive) | 0.0565 | -0.755 | -0.212 | -0.395 | -0.248 | 0.206 | -1.29 | -4.23 | 0.287 | -0.0327 | 0.0747 | -0.157 | -0.0991 | -0.169 | 0.184 | 0.178
[N-]=[N+]=NCc1ccccc1C[C@]1(C(=O)NCc2ccccc2)N=C(c2ccc(OCCCO)cc2)O[C@H]1c1ccccc1 | 1.01 | 1.51 | 1.28 | 0.359 (inactive) | 0.19 | -0.516 | -0.864 | -0.565 | -1.03 | 0.928 | 0.508 | -1.95 | -0.941 | 1.82 | 1.36 | 0.108 | 0.23 | 0.682 | 1.31 | 1.22
O=C(NO)[C@]1(Cc2ccccc2)N=C(c2ccc(OCCCO)cc2)O[C@@H]1c1ccccc1 | 1.3 | 0.256 | 0.694 | -4.02 (inactive) | -0.227 | -0.371 | -0.637 | 0.262 | -0.546 | -0.169 | -0.281 | -1.73 | -0.79 | -0.271 | 0.309 | -0.377 | 0.157 | 0.168 | 0.395 | 2.41
C=CCN1C(=O)[C@@]2(O[C@@H](CCn3cc(CCO)nn3)[C@H]([Si](C)(C)c3ccc(OC)cc3)[C@H]2C)c2cc(NC(=O)c3ccc(OC)cc3)ccc21 | 1.18 | 0.0251 | 0.113 | -0.654 (inactive) | 0.402 | 0.546 | 0.283 | 0.571 | 0.493 | 1.32 | 0.988 | -3.92 | 0.415 | 0.317 | 0.33 | 0.0205 | -0.0035 | -0.056 | 0.403 | 1.54
